Where a name gives a salt, the structure may show the parent alone.
Tested on: A549
Assay: Euclidean distance of Cell Painting phenotypic profile (signed KS, 77 features) to DMSO centroid (dimensionless distance); 5 or 10 uM (library dependent); higher = stronger phenotypic change vs DMSO (phenoactivity)
Conditions: 48 h
Procedure, shortened: (§1)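 Phenoactivity is defined as the Euclidean distance from a compound profile to the median vehicle profile. Each profile comprised 77 Harmony features, scored as signed Kolmogorov-Smirnov statistics versus same-plate vehicle wells, then plate-position corrected, correlation-weighted and replicate-averaged at the top dose. Five cancer lines and one healthy fibroblast line were exposed to library compounds for 48 h at 10 or 5 uM (0.1% DMSO final).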

| SMILES | Euclidean distance |
| --- | --- |
| O=c1[nH]cc(F)c(=O)[nH]1 [Fluorouracil (5-Fluoracil. 5-FU)] | 3.01 |
| C[N+]1(C)[C@@H]2C[C@@H](OC(=O)C(O)(c3cccs3)c3cccs3)C[C@H]1[C@@H]1O[C@@H]12 [Tiotropium Bromide hydrate] | 0.676 |
| Cc1onc(-c2c(F)cccc2Cl)c1C(=O)N[C@@H]1C(=O)N2[C@@H]1SC(C)(C)[C@@H]2C(=O)O [Flucloxacillin sodium] | 0.772 |
| Cc1csc(-c2nnc(Nc3ccc(Oc4ncccc4-c4ccnc(N)n4)cc3)c3ccccc23)c1 | 3.22 |
| COc1cc2c(cc1OC)[C@H]1C[C@@H](OC(=O)[C@@H](N)C(C)C)[C@H](CC(C)C)CN1CC2 [Valbenazine tosylate] | 0.503 |
| FC(F)c1nc2ccccc2n1-c1nc(N2CCOCC2)nc(N2CCOCC2)n1 | 3.64 |
| COc1ccc(-c2ccc3cc(C(=O)O)ccc3c2)cc1C12CC3CC(CC(C3)C1)C2 [Adapalene] | 2.58 |
| COc1cc2ncnc(Nc3cccc(Cl)c3F)c2cc1OC(=O)N1CCN(C)C[C@H]1C | 2.05 |
| Nc1ccc(S(=O)(=O)Nc2ncccn2)cc1 [Sodium sulfadiazine] | 0.966 |
| CC(C)COCC(CN(Cc1ccccc1)c1ccccc1)N1CCCC1 (centres undefined) [Bepridil hydrochloride] | 2.55 |
| Oc1nc(-c2ccc(C(F)(F)F)cc2)nc2c1CSCC2 | 1.5 |
| CCn1cc(C(=O)O)c(=O)c2cc(F)c(N3CCN(C)CC3)cc21 [Pefloxacin Mesylate] | 0.826 |
| COc1ccc2[nH]cc(CCNC(C)=O)c2c1 [Melatonin] | 0.391 |
| Cc1ccc(C(=O)Nc2ccc(CN3CCN(C)CC3)c(C(F)(F)F)c2)cc1C#Cc1cnc2cccnn12 | 4.2 |
| CNC(=O)c1cc(Oc2ccc(NC(=O)Nc3ccc(Cl)c(C(F)(F)F)c3)cc2)ccn1 [Sorafenib] | 2.51 |
| O=C(CCCCCN1C(=O)c2cccc3cccc(c23)C1=O)NO [Scriptaid] | 3.02 |
| CCCNS(=O)(=O)Nc1ncnc(OCCOc2ncc(Br)cn2)c1-c1ccc(Br)cc1 [Macitentan] | 0.708 |
| CCC1=C[C@@H]2CN(C1)Cc1c([nH]c3ccccc13)[C@@](C(=O)OC)(c1cc3c(cc1OC)N(C)[C@H]1[C@@](O)(C(=O)OC)[C@H](OC(C)=O)[C@]4(CC)C=CCN5CC[C@]31[C@@H]54)C2 [Vinorelbine Tartrate] | 3.7 |
| O=C(NC1CCOCC1)c1ccc(-c2cc(-c3c[nH]nc3-c3ccccn3)ccn2)cc1 | 0.965 |
| CC(C)c1ccc(NC(=O)Cn2cnc3c2c(=O)n(C)c(=O)n3C)cc1 | 1.06 |
| COc1ccccc1S(=O)(=O)Nc1ccc2c(c1)CN(C)C(=O)N2 | 1.83 |
| O=C(O)COCCN1CCN(C(c2ccccc2)c2ccc(Cl)cc2)CC1 (centres undefined) [Cetirizine DiHCl] | 0.92 |
| Nc1ccc(-c2ccc3ncc4ccc(=O)n(-c5cccc(C(F)(F)F)c5)c4c3c2)cn1 [Torin 2] | 3.59 |
| O=C1OC(c2ccc(O)cc2)(c2ccc(O)cc2)c2ccccc21 [Phenolphthalein] | 0.655 |
| CS(=O)(=O)Nc1ccc([N+](=O)[O-])cc1Oc1ccccc1 [Nimesulide] | 1.21 |
| CC1=CC[C@@](O)(C(C)C)CC1 [Terpinen-4-ol] | 0.999 |
| CC(C)c1ccc2oc3nc(N)c(C(=O)O)cc3c(=O)c2c1 [Amlexanox] | 0.9 |
| CCCCC(C)(O)C/C=C/[C@H]1[C@H](O)CC(=O)[C@@H]1CCCCCCC(=O)OC (mixture of isomers) [Misoprostol] | 0.849 |
| CS(=O)(=O)c1ccc([C@@H](O)[C@@H](CO)NC(=O)C(Cl)Cl)cc1 [Thiamphenicol] | 0.742 |

Tested on: DU145
Assay: as above
Conditions: 48 h
Procedure, shortened: as §1

| SMILES | Euclidean distance |
| --- | --- |
| O=C(O)c1cc(/N=N/c2ccc(S(=O)(=O)Nc3ccccn3)cc2)ccc1O [Sulfasalazine] | 0.638 |
| CO[C@H]1C[C@H](O[C@@H]2/C(C)=C/C[C@@H]3C[C@@H](C[C@]4(CC[C@H](C)[C@@H](C5CCCCC5)O4)O3)OC(=O)[C@@H]3C=C(C)/C(=N/O)[C@H]4OC/C(=C\C=C\[C@@H]2C)[C@]43O)O[C@@H](C)[C@@H]1O [Selamectin] | 6.67 |
| Cc1cc(C(C)Nc2ccccc2)c2nc(N3CCOCC3)cc(=O)n2c1 (centres undefined) | 1.61 |
| CC(C)N1CCN(Cc2cnc(-c3cc(-c4cccc5[nH]ccc45)cc4[nH]ncc34)o2)CC1 | 3.41 |
| COc1ccc(C2=N[C@@H](c3ccc(Cl)cc3)[C@@H](c3ccc(Cl)cc3)N2C(=O)N2CCNC(=O)C2)c(OC(C)C)c1 [Nutlin-3] | 1.03 |
| CN(C)c1ccc(O)c2c1C[C@H]1C[C@H]3[C@H](N(C)C)C(O)=C(C(N)=O)C(=O)[C@@]3(O)C(O)=C1C2=O [Minocycline HCl] | 1.2 |
| Oc1cccc(O)c1 [Resorcinol] | 0.938 |
| CCOC(=O)[C@H](CCc1ccccc1)N[C@@H](C)C(=O)N1[C@H](C(=O)O)C[C@H]2CCCC[C@@H]21 [Trandolapril] | 0.864 |
| C=CC(=O)Nc1cc(Nc2nccc(-c3cn(C)c4ccccc34)n2)c(OC)cc1N(C)CCN(C)C [Osimertinib (AZD9291)] | 4.29 |
| Cc1ccc(CNc2ncnc3ccc(-c4ccc(CO)o4)cc23)o1 | 1.67 |
| O=C(O)CC[C@H]1CC[C@@](c2cc(F)ccc2F)(S(=O)(=O)c2ccc(Cl)cc2)CC1 | 0.876 |
| O=c1[nH]cc(F)c(=O)[nH]1 [Fluorouracil (5-Fluoracil. 5-FU)] | 1.12 |
| C[N+]1(C)[C@@H]2C[C@@H](OC(=O)C(O)(c3cccs3)c3cccs3)C[C@H]1[C@@H]1O[C@@H]12 [Tiotropium Bromide hydrate] | 0.73 |
| Cc1onc(-c2c(F)cccc2Cl)c1C(=O)N[C@@H]1C(=O)N2[C@@H]1SC(C)(C)[C@@H]2C(=O)O [Flucloxacillin sodium] | 1.17 |
| Cc1csc(-c2nnc(Nc3ccc(Oc4ncccc4-c4ccnc(N)n4)cc3)c3ccccc23)c1 | 2.83 |
| COc1cc2c(cc1OC)[C@H]1C[C@@H](OC(=O)[C@@H](N)C(C)C)[C@H](CC(C)C)CN1CC2 [Valbenazine tosylate] | 1.01 |
| FC(F)c1nc2ccccc2n1-c1nc(N2CCOCC2)nc(N2CCOCC2)n1 | 3.69 |
| COc1ccc(-c2ccc3cc(C(=O)O)ccc3c2)cc1C12CC3CC(CC(C3)C1)C2 [Adapalene] | 1.39 |
| COc1cc2ncnc(Nc3cccc(Cl)c3F)c2cc1OC(=O)N1CCN(C)C[C@H]1C | 1.72 |
| Nc1ccc(S(=O)(=O)Nc2ncccn2)cc1 [Sodium sulfadiazine] | 1.5 |

| SMILES | Euclidean distance |
| --- | --- |
| CC(C)COCC(CN(Cc1ccccc1)c1ccccc1)N1CCCC1 (centres undefined) [Bepridil hydrochloride] | 2.06 |
| Oc1nc(-c2ccc(C(F)(F)F)cc2)nc2c1CSCC2 | 1.11 |
| CCn1cc(C(=O)O)c(=O)c2cc(F)c(N3CCN(C)CC3)cc21 [Pefloxacin Mesylate] | 0.983 |
| COc1ccc2[nH]cc(CCNC(C)=O)c2c1 [Melatonin] | 0.808 |
| Cc1ccc(C(=O)Nc2ccc(CN3CCN(C)CC3)c(C(F)(F)F)c2)cc1C#Cc1cnc2cccnn12 | 6.75 |
| CNC(=O)c1cc(Oc2ccc(NC(=O)Nc3ccc(Cl)c(C(F)(F)F)c3)cc2)ccn1 [Sorafenib] | 1.74 |
| O=C(CCCCCN1C(=O)c2cccc3cccc(c23)C1=O)NO [Scriptaid] | 2.28 |
| CCCNS(=O)(=O)Nc1ncnc(OCCOc2ncc(Br)cn2)c1-c1ccc(Br)cc1 [Macitentan] | 0.918 |
| CCC1=C[C@@H]2CN(C1)Cc1c([nH]c3ccccc13)[C@@](C(=O)OC)(c1cc3c(cc1OC)N(C)[C@H]1[C@@](O)(C(=O)OC)[C@H](OC(C)=O)[C@]4(CC)C=CCN5CC[C@]31[C@@H]54)C2 [Vinorelbine Tartrate] | 4.27 |
| O=C(NC1CCOCC1)c1ccc(-c2cc(-c3c[nH]nc3-c3ccccn3)ccn2)cc1 | 0.674 |
| CC(C)c1ccc(NC(=O)Cn2cnc3c2c(=O)n(C)c(=O)n3C)cc1 | 1.22 |
| COc1ccccc1S(=O)(=O)Nc1ccc2c(c1)CN(C)C(=O)N2 | 1.91 |
| O=C(O)COCCN1CCN(C(c2ccccc2)c2ccc(Cl)cc2)CC1 (centres undefined) [Cetirizine DiHCl] | 1.29 |
| Nc1ccc(-c2ccc3ncc4ccc(=O)n(-c5cccc(C(F)(F)F)c5)c4c3c2)cn1 [Torin 2] | 1.08 |
| O=C1OC(c2ccc(O)cc2)(c2ccc(O)cc2)c2ccccc21 [Phenolphthalein] | 1.35 |
| CS(=O)(=O)Nc1ccc([N+](=O)[O-])cc1Oc1ccccc1 [Nimesulide] | 0.674 |
| CC1=CC[C@@](O)(C(C)C)CC1 [Terpinen-4-ol] | 0.827 |
| CC(C)c1ccc2oc3nc(N)c(C(=O)O)cc3c(=O)c2c1 [Amlexanox] | 0.886 |
| CCCCC(C)(O)C/C=C/[C@H]1[C@H](O)CC(=O)[C@@H]1CCCCCCC(=O)OC (mixture of isomers) [Misoprostol] | 1.06 |
| CS(=O)(=O)c1ccc([C@@H](O)[C@@H](CO)NC(=O)C(Cl)Cl)cc1 [Thiamphenicol] | 0.68 |

From the supplement of paper PMC10127200
